PubChem BioAssay (NCI)
This is part of a sample that, as a whole, favours compounds with a hit. Of some 79,000 tested, about 15% had one in any assay. No stated cut-off is given here; in the data, active means growth inhibition above about 70%; inactive means the rest.

Legend:
[1] = NCI Yeast Anticancer Drug Screen. Data for the rad50 strain (AID 155);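 further: 0% = growth of vehicle-only cultures of the same strain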; details: S. cerevisiae rad50 strain growth inhibition; at 50.0 µM; stronger effect = higher value
Method in brief: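 Readout: growth inhibition relative to vehicle-treated cultures. Compound exposure was carried out in a genetically defined yeast strain deficient in DNA damage repair.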

[2] = NCI Yeast Anticancer Drug Screen. Data for the mec2-1 strain (AID 157); details: S. cerevisiae mec2-1 strain, at 50.0 µM, stronger effect = higher value
Method in brief: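 Mutant yeast (mec2-1) grown with compound; growth inhibition relative to vehicle control reported.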

[3] = NCI Yeast Anticancer Drug Screen. Data for the sgs1 mgt1 strain (AID 161);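 further: 0% = growth of cultures given vehicle only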; details: S. cerevisiae sgs1 mgt1 strain, at 50.0 µM, stronger effect = higher value
Method in brief: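 Growth of a repair-deficient yeast mutant was monitored after compound treatment and expressed as inhibition relative to vehicle-treated cultures.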

[4] = NCI Yeast Anticancer Drug Screen. Data for the cln2 rad14 strain (AID 165);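 further: 0% = growth equal to vehicle treated cultures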; details: S. cerevisiae cln2 rad14 strain, at 50.0 µM, stronger effect = higher value
Method in brief: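 Readout is yeast growth inhibition versus vehicle-treated controls, using a strain with cln2 and rad14 alterations exposed to compound.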

[5] = NCI Yeast Anticancer Drug Screen. Data for the bub3 strain (AID 167); details: S. cerevisiae bub3 mutant strain, at 50.0 µM, stronger effect = higher value
Method in brief: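 Readout: yeast growth inhibition, expressed relative to vehicle-only wells. The test organism is a mutant strain from a panel with lesions in DNA repair or checkpoint genes.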

[6] = NCI Yeast Anticancer Drug Screen. Data for the mlh1 rad18 strain (AID 175); details: S. cerevisiae mlh1 rad18 strain growth inhibition; at 50.0 µM; stronger effect = higher value
Method in brief: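 Genetically defined yeast (DNA repair-deficient) exposed to compounds; growth inhibition determined relative to vehicle.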

Measured: growth inhibition

N=C(N=C(N)N)N1CCOCC1
inactive: [1] 8.95% | [2] 20.1% | [3] 9.75% | [4] 32.7% | [5] 30.1% | [6] -0.55%

CC(C)[C@H]1CC[C@@](C)(C(=O)O)C1
inactive: [1] 12.4% | [2] 7.5% | [3] 15.2% | [4] 5.8% | [5] 23.4% | [6] 16.4%

COc1ccc(C(O)C(O)(c2ccccc2)c2ccc(OC)cc2)cc1 (stereo unspecified)
inactive: [1] -6.05% | [2] -4.1% | [3] -6.3% | [4] -19.1% | [5] 19.9% | [6] -11.6%

CCCC(=O)Nc1ccccc1OC
inactive: [1] 12.8% | [2] 12.7% | [3] 9.2% | [4] 11.9% | [5] 24.4% | [6] -0.75%

CCC1(C#N)N=C(c2ccccc2)c2ccccc2N1C(=O)Oc1ccccc1 (stereo unspecified)
inactive: [1] 3.65% | [2] 2.65% | [3] -9.7% | [4] -15.7% | [5] 11.1% | [6] 19.6%

CC(O)c1ccc2c(c1)Nc1ccccc1S2 (stereo unspecified)
inactive: [1] -6.95% | [2] -21.9% | [3] -16.4% | [4] -7.05% | [5] -24.4% | [6] -11%

O=C1O/C(=C2/OC(=O)c3ccccc32)c2ccccc21
inactive: [1] -8.05% | [2] -7.95% | [3] -3.75% | [4] -44% | [5] 14.5% | [6] -0.65%

COc1ccc(N(N=Nc2ccccc2)C(C)=O)cc1
inactive: [1] -2.05% | [2] 2% | [3] 30.9% | [4] -4.75% | [5] -16.7% | [6] 11.9%

O=C(Nc1ccc(Cl)c([N+](=O)[O-])c1)Oc1ccc2ccccc2c1
inactive: [1] 14.6% | [2] 3% | [3] 8.15% | [4] 11.9% | [5] 23.4% | [6] 10.7%

CC12CCC3[C@@H](CC3(C)C)C(O)(CCC1=O)C2 (stereo partly specified)
inactive: [1] -10.4% | [2] -9.35% | [3] -10.8% | [4] -23.9% | [5] -5.35% | [6] -57.1%

COC(=O)C(Cc1ccccc1)NC(=O)C(CCC(=O)OCc1ccccc1)NC(=O)OC(C)(C)C (stereo unspecified)
inactive: [1] 30.9% | [2] 8.55% | [3] 19.8% | [4] 19.9% | [5] 31.4% | [6] 22%

Cc1c(O)cc(O)c(C)c1C
inactive: [1] -0.3% | [2] -23.3% | [3] -8.6% | [4] -2% | [5] 9.8% | [6] -8.65%

CC(=O)Nc1ccc(F)c([N+](=O)[O-])c1
inactive: [1] -6.45% | [2] -19.6% | [3] 3.35% | [4] -13.7% | [5] -14.9% | [6] 5.7%

Clc1ccc2sc(-c3ccccc3)nc2c1
inactive: [1] -22.8% | [2] -18.4% | [3] -4.45% | [4] -23.1% | [5] 7.45% | [6] -3.6%

CC(=O)OCC1OC(n2c(C)c(C(C)=O)c(-c3ccc(Cl)cc3)c(C#N)c2=S)C(OC(C)=O)C(OC(C)=O)C1OC(C)=O (stereo unspecified)
inactive: [1] -37.9% | [2] -9.55% | [3] -2.1% | [4] 12.2% | [5] 9.15% | [6] -2.65%

CC(=O)SCC(C)CCl (stereo unspecified)
inactive: [1] -12.4% | [2] -47.6% | [3] -30.9% | [4] -3.15% | [5] -17.7% | [6] -25.4%

O=C(Nc1ccc(Cl)cc1)OCc1ccco1
inactive: [1] 2.2% | [2] 24.1% | [3] 24.4% | [4] -12.4% | [5] 17.8% | [6] 16.8%

Nc1c(Br)c(Br)cc2c1-c1ccc(Br)cc1C2
inactive: [1] 8.2% | [2] 3.75% | [3] -2.65% | [4] 8.75% | [5] 7.9% | [6] -4.7%

CC(C)CCCC(C)C1CCC2C3CCC4CC5(C)C(CC4(C)C3CCC12C)C(=O)C5(Cl)Cl (stereo unspecified)
inactive: [1] 13.2% | [2] -2.7% | [3] -22.4% | [4] 0% | [5] -3.55% | [6] -27.9%

N#Cc1nc(Nc2cccc3ccccc23)sc1N
inactive: [1] 8.2% | [2] 14.8% | [3] 20.9% | [4] 12.1% | [5] 15.7% | [6] 51.1%

CC(C)(C)c1cc(C[N+](C)(C)[O-])c(O)c(-c2ccccc2)c1
inactive: [1] -0.65% | [2] -26.2% | [3] 2.05% | [4] -19.2% | [5] 6.35% | [6] -13.6%

CCOC(=O)c1ccc(NCc2ccc3oc(=O)c(-c4ccccc4)nc3c2)cc1
inactive: [1] -14.7% | [2] -16.6% | [3] -12.8% | [4] 22.2% | [5] -17.7% | [6] -17.4%

Nc1ccc(C(=O)NN2C(=O)C(Cl)C2c2ccc(O)cc2)cc1 (stereo unspecified)
inactive: [1] -1.75% | [2] -1.45% | [3] -17.2% | [4] -3.05% | [5] 4.8% | [6] -25.6%

CCOC(=O)/C(=C\c1ccccc1)NC(=O)c1ccccc1
inactive: [1] 5.4% | [2] -2.75% | [3] -2.35% | [4] 7.3% | [5] 20% | [6] 4.85%

CC/C(C)=C1\OC(=O)C(C)C(O)C(Cc2cccnc2)NC(=O)C(NC(=O)c2ncccc2O)C(C)OC1=O (stereo unspecified)
inactive: [1] -4.45% | [2] 3.7% | [3] 0.45% | [4] -10.4% | [5] -3% | [6] -14.9%

COC1(OC)C2(Cl)CC(C(=O)O)C1(Cl)C(Cl)=C2Cl (stereo unspecified)
inactive: [1] 7.55% | [2] 3.85% | [3] 19.6% | [4] -51.7% | [5] -1.35% | [6] 13.7%

CCC(C)NC(=O)c1ccccc1C (stereo unspecified)
inactive: [1] 6.25% | [2] -2.75% | [3] -3.2% | [4] -10.2% | [5] 8.15% | [6] -0.2%

Cc1cccc(C(C#N)C(=O)CCCC(=O)Nc2ccccc2[N+](=O)[O-])c1 (stereo unspecified)
inactive: [1] -44.1% | [2] 9.4% | [3] 5.15% | [4] -36.6% | [5] 6.9% | [6] 11%

CCCC(=O)Oc1ccc(CC)cc1
inactive: [1] 25.5% | [2] 15.4% | [3] 8.75% | [4] -20.4% | [5] 14.5% | [6] 20.9%

CC(C)C1NC(=O)[C@H](C)OC(=O)[C@@H](C(C)C)NC(=O)[C@@H](C)OC(=O)C(C(C)C)NC(=O)[C@H](C)OC1=O (stereo partly specified)
inactive: [1] -36.7% | [2] -2.15% | [3] -17.1% | [4] 14.9% | [5] 2.85% | [6] -10.2%

N#Cc1c(N)nc(Nc2cccc3ccccc23)c(C#N)c1C#N
inactive: [1] 37.7% | [2] 29.7% | [3] 29.1% | [4] 39.9% | [5] 29.4% | [6] 36.8%

NNc1ncnc2cccc(Cl)c12
inactive: [1] 7.95% | [2] 27.2% | [3] 18.6% | [4] -24.7% | [5] 1.8% | [6] 11.9%

CCOC(=O)c1c[nH]c2c(=O)n(C)c(=O)[nH]c12
inactive: [1] 7.25% | [2] -7.75% | [3] 3.5% | [4] -28.8% | [5] 0.5% | [6] 24.1%

Oc1ccc2ccccc2c1C(c1ccccc1)N1CCOCC1 (stereo unspecified)
inactive: [1] -2.5% | [2] -11% | [3] -5.9% | [4] -24.7% | [5] -12.4% | [6] -15.2%

CSc1ccc(NC(=O)Oc2ccc(NC(C)=O)cc2)cc1
inactive: [1] 8.55% | [2] -0.95% | [3] 6.05% | [4] 14.4% | [5] 22.8% | [6] 4.45%

C=CCOC(=O)CCCCC
inactive: [1] 5% | [2] -2.7% | [3] 2.65% | [4] 7.9% | [5] -3.65% | [6] 0.75%

CNCCNc1ncc([N+](=O)[O-])s1
inactive: [1] -3.25% | [2] -9.1% | [3] -37.6% | [4] -25.1% | [5] -43% | [6] -32.5%

CC(=O)c1cc(C)c(C)cc1C
inactive: [1] -13.9% | [2] 7.6% | [3] -2.5% | [4] -12% | [5] 1.65% | [6] -12.5%

Cc1cc(NS(=O)(=O)c2ccc(NC(=O)c3ccc(Cl)c4c(Nc5ccc(S(N)(=O)=O)cc5)c5ccccc5nc34)cc2)no1
inactive: [1] 34% | [2] 36.8% | [3] 33.5% | [4] 46.2% | [5] 31.4% | [6] 68.1%

COc1cc2nccnc2c(N)c1OC
inactive: [1] 14.6% | [2] 7.65% | [3] 7.75% | [4] -1.7% | [5] -0.95% | [6] 19.9%

Cc1c(C)c(C)c(CC2(C)CSC2)c(CC2(C)CSC2)c1C
inactive: [1] -1.65% | [2] -20.2% | [3] -12.6% | [4] 14.6% | [5] -41.8% | [6] 10.9%
